The campaign covered roughly 420,000 compounds. About 64,000 (15%) were called active. About 27% were inconclusive and are not listed. Calls come from the whole dose curve; as a rule, active = well fitted inhibition curve with a large enough effect; inconclusive = small, poorly fitted or top-dose-only effect; inactive = flat fitted curve, though single readings scatter. A selection follows.
Test: qHTS for Inhibitors of human tyrosyl-DNA phosphodiesterase 1 (TDP1): qHTS in cells in absence of CPT; note: nearly all actives have a fitted effect of over 55% in size
Conditions: DT40 Tdp1-/- hTDP1 cells, no CPT, ATP luminescence, 48 h; activity change, negative = growth inhibition: at 46.2 µM (top of the series)
Outline: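 Stably hTDP1-transfected Tdp1-null chicken DT40 cells were treated with library compounds minus camptothecin and grown for at least 48 hr at 37 °C, after which cellular ATP was quantified by luminescence.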
% is set by controls: 0 for no effect and ±100 for the full control effect; potency is the fitted concentration of half-maximal effect.

| SMILES | activity change, negative = growth inhibition | Potency |
| --- | --- | --- |
| CC(CNC(=O)c1ccc(N)cc1)NC(=O)c1ccc(N)cc1 (stereo not given) | -21% (inactive) |  |
| CCOC(=O)N1CCN(C(=O)CSc2ccc(Cl)cc2)CC1 | -4.08% (inactive) |  |
| N#C/C(=C\C1=C(N2CCOCC2)C(=C\c2ccccc2)/CC1)C(=O)Nc1ccccc1F |  | 14.6 µM (active) |
| Cc1ccc(C(=O)Oc2ccc(C(=S)N3CCOCC3)cc2)cc1 | -1.68% (inactive) |  |
| COc1ccc(C2=NOC3(CC(=O)N(c4ccc(C)cc4)C3=O)C2)cc1 (stereo not given) | -19.9% (inactive) |  |
| Cc1ncc2c(c1CNS(=O)(=O)N(C)C)CCN(C(=O)c1ccccc1F)C2 | -14.2% (inactive) |  |
| Cc1ccc(S(=O)(=O)N/N=C\c2cc3c(cc2[N+](=O)[O-])OCO3)cc1 |  | 18.4 µM (active) |
| CN(CC(=O)Nc1cccc2c1CCCC2)S(=O)(=O)c1ccc(Cl)cc1 | -24.1% (inactive) |  |
| COc1ccc(-n2nnnc2CNC(=O)c2ccc3ccccc3c2)cc1 | -26.4% (inactive) |  |
| O=C(CN1CCCC1)Nc1sc2c(c1C(=O)Nc1ccccc1)CCCC2 | -23.3% (inactive) |  |
| CC1COC2C(O1)N(S(C)(=O)=O)CCN2S(C)(=O)=O (stereo not given) | -9.7% (inactive) |  |
| Cc1cccc(CCNC(=O)Cn2ncc3c([nH]c4ccc(C)cc43)c2=O)c1 | -16.7% (inactive) |  |
| COc1cc(C(O)c2nc(-c3cccc(C(=O)O)c3)cs2)ccc1F (stereo not given) | 3.86% (inactive) |  |
| Cc1cc2c(cc3c(SCc4nc(-c5ccccc5)oc4C)nnc(C)n32)o1 |  | 16.4 µM (active) |
| COc1cccc(-c2cnc(OC(C)(C)C)nc2OC(C)(C)C)c1 | -27.7% (inactive) |  |
| CC(=NNC(=S)N1CCCCCC1)c1ccccn1 |  | 0.0164 µM (active) |
| O=C(COC(=O)CCCSc1nc2ccccc2[nH]1)Nc1ccc(Oc2ccccc2)cc1 | -25.9% (inactive) |  |
| O=C(Nc1ccc(C(=O)O)cc1)/C(=C/c1ccc([N+](=O)[O-])cc1)NC(=O)c1ccccc1 | -11.3% (inactive) |  |
| Cc1ccc(OCC(=O)N2CCN(C(=O)c3cccnc3)CC2)cc1 | -10.2% (inactive) |  |
| CN1CCN(CC#CCC2(O)c3ccccc3-c3ccccc32)CC1 | -7.87% (inactive) |  |
| CC(C)c1c(C(=O)N/N=C/c2ccccc2C(=O)O)nnn1-c1nonc1N | -0.811% (inactive) |  |
| CN(Cc1ccccc1)C(=O)CCNC(=O)Cn1cnc2ccccc2c1=O | -15.3% (inactive) |  |
| CC(=O)c1ccc(NC(=O)CCc2nc(-c3ccc(C)cc3)no2)cc1 |  | 16.4 µM (active) |
| Cc1ccc(N2CCN(S(=O)(=O)c3ccc(F)cc3)CC2)c(C)c1 |  | 18.4 µM (active) |
| CCN(CC)CCn1cnc2c1c(=O)[nH]c(=O)n2Cc1ccccc1 | -22.4% (inactive) |  |
| O=C(NN1C(=O)C2C3C=CC(C3)C2C1=O)c1ccco1 (stereo not given) | -3.19% (inactive) |  |
| COc1ccc(-c2c3c(=O)n(C)c(=O)n(C)c3c3c(C)nc4ccccc4n23)cc1 |  | 20.6 µM (active) |
| O=C(CCN1C(=O)C2CCCCC2C1=O)Nc1ccc(OC(F)F)cc1 (stereo not given) | -2.98% (inactive) |  |
| COC(=O)[C@H](C)NC(=O)Nc1ccc(OC(F)(F)F)cc1 | -1.87% (inactive) |  |
| Cc1cccc(C)c1NC(=O)N1CC(C)OC(C)C1 (stereo not given) | 19.8% (inactive) |  |
